Experimental data as given in PubChem BioAssay.
Active and inactive are the calls of the source. Unless noted, no rule for the calls is given here.

Assays:
[1] = tested on: Wnt5a (protein binding on small-molecule microarray); assay: small molecules binding Wnt5a protein – biophysical, small-molecule microarray, 635/667 nm fluorescence, primary screen (AID 1142); conditions: 635 nm fluorescence, higher = more signal;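 also: fluorescence read at 667 nm with signal to noise per printed feature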
[2] = ATP-based viability of Huh7 replicon cells – cell-based, CellTiter-Glo luminescence, basal, 48 h, cytotoxicity control for HCV replication inhibitor project, primary screen (AID 1143); conditions: higher = more signal, called active from +8 up or from −8 down;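 also: Huh7 hepatoma cells carrying a hepatitis C replication reporter with no stimulus; test concentration not given here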
[3] = Pseudomonas biofilm growth suppression – PAO1 strain, BacTiter-Glo luminescence, LB-PBS, primary screen (AID 1144); conditions: P. aeruginosa PAO1 biofilm, 12 h, higher = more signal
[4] = basal CRE-LacZ reporter activity in PC12 – cell-based, unstimulated, primary screen (AID 1145); conditions: no forskolin, luminescence, 4.5 h, higher = more signal, called active from +8 up or from −8 down
[5] = forskolin-driven CRE-LacZ activity in PC12 – cell-based, CRE-LacZ reporter, forskolin-stimulated, primary screen (AID 1146); conditions: luminescence, 4.5 h, higher = more signal, called active from +8 up or from −8 down;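 also: PC12 cells with 6xCRE LacZ reporter stimulated by forskolin 10 µM; beta-galactosidase reporter signal reflecting CREB driven transcription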
[6] = target: Streptavidin (Streptomyces avidinii) (UniProt P22629); assay: compounds binding control protein streptavidin – biophysical, small-molecule microarray, 635/667 nm fluorescence, artefact control for SMM compound annotation, primary screen (AID 1147); conditions: higher = more signal;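 also: signal reflects streptavidin binding to arrayed compounds as a control protein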
[7] = probe aInhba binding on compound microarray – biochemical, small-molecule microarray, 635/667 nm fluorescence, primary screen (AID 1148); conditions: higher = more signal;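 also: score merges 667nm spot fluorescence with signal-to-noise for antibody binding to printed compounds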
[8] = target: Torsin-1A (Homo sapiens) (UniProt O14656); assay: TOR1A wild-type binding on microarray – cell lysate, small-molecule microarray, lysate, 635/667 nm, primary screen (AID 1149); conditions: COS7 hTOR1A-WT lysate, 635 nm fluorescence, higher = more signal
[9] = target: Torsin-1A (Homo sapiens) (UniProt O14656); assay: torsin A mutant lysate binding on microarrays – cell lysate, small-molecule microarray, COS7 lysate, 635/667 nm fluorescence, primary screen (AID 1150); conditions: COS7 hTOR1A mutant lysate, 635 nm fluorescence, higher = more signal;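 also: score pools 667 nm emission and signal to noise measuring lysate protein binding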
[10] = tested on: Sonic hedgehog protein (Shh); assay: Sonic hedgehog microarray binding compounds – biochemical, small-molecule microarray, 635/667 nm fluorescence, primary screen (AID 1151); conditions: 635 nm fluorescence, higher = more signal;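 also: Shh protein binding to compounds spotted on small-molecule microarray slides; score combines spot fluorescence intensity with signal-to-noise across triplicate slides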
[11] = optical density shifts of acrAB sulA E. coli – strain DRC41, OD650, 48 h, E. coli filamentation inducer project, primary screen (AID 1152); conditions: higher = more signal, called active from +8 up or from −8 down;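 also: E. coli MC1000 strain DRC41 lacking acrAB efflux pump and sulA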
[12] = probe aLefty1 binding on compound microarray – biochemical, small-molecule microarray, 635/667 nm fluorescence, primary screen (AID 1153); conditions: higher = more signal;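 also: score merges spot fluorescence with signal-to-noise ratio from the scanned slide images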
[13] = plasmodial surface anion channel blockers, osmotic lysis – cell-based, P. falciparum Indochina, OD700, 1 h, primary screen (AID 1154); conditions: P. falciparum Indochina infected RBC osmotic lysis, higher = more signal, called active from +8 up or from −8 down
[14] = plasmodial surface anion channel blockers, osmotic lysis – cell-based, P. falciparum Indochina, OD700, 2 h, primary screen (AID 1155);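 also: lysis reports solute entry through the parasite surface anion channel PSAC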; conditions: P. falciparum Indochina infected erythrocytes, higher = more signal, called active from +8 up or from −8 down
[15] = changes in parasitized red cell lysis, either direction – P. falciparum Indochina, OD700, 3 h, PSAC antagonist project, primary screen (AID 1156); conditions: P. falciparum-infected erythrocytes, osmotic lysis, higher = more signal, called active from +8 up or from −8 down
[16] = plasmodial surface anion channel blockers, osmotic lysis – cell-based, P. falciparum Indochina, OD700, 18 h, primary screen (AID 1157); conditions: P. falciparum Indochina infected erythrocytes, osmotic lysis OD700, 18 h; higher = more signal, called active from +8 up or from −8 down
[17] = S6 kinase pathway phospho-S6 level changes – cell-based, A549, cytoblot, luminescence, serum-stimulated, primary screen (AID 1158); conditions: 5 h, higher = more signal;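 also: serum-stimulated A549 lung adenocarcinoma cells; signal is phosphorylated S6 detected by cytoblot immunostaining with HRP secondary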
[18] = target: NADPH oxidase 2 (Homo sapiens) (UniProt P04839); assay: compounds shifting NOX2 Amplex Red fluorescence – cell-based, HEK293-NOX2, PMA-stimulated, NOX inhibitor project, primary screen (AID 1159); conditions: 45 min, higher = more signal, called active from +8 up or from −8 down; also: test concentration not given here
[19] = target: NADPH oxidase 4 (Homo sapiens) (UniProt Q9NPH5); assay: compounds shifting NOX4 Amplex Red fluorescence – cell-based, HEK293-NOX4, tetracycline-induced, NOX inhibitor project, primary screen (AID 1160); conditions: HEK293-NOX4, Amplex Red H2O2 fluorescence, 45 min; higher = more signal, called active from +8 up or from −8 down
[20] = target: NADPH oxidase 5 (Homo sapiens) (UniProt Q96PH1); assay: compounds shifting NOX5 Amplex Red fluorescence – cell-based, HEK293-NOX5, NOX inhibitor project, primary screen (AID 1161); conditions: HEK293-NOX5, ionomycin, 45 min, higher = more signal
Chain of NADPH oxidase 5 (Homo sapiens) (Q96PH1 whole entry, looked up): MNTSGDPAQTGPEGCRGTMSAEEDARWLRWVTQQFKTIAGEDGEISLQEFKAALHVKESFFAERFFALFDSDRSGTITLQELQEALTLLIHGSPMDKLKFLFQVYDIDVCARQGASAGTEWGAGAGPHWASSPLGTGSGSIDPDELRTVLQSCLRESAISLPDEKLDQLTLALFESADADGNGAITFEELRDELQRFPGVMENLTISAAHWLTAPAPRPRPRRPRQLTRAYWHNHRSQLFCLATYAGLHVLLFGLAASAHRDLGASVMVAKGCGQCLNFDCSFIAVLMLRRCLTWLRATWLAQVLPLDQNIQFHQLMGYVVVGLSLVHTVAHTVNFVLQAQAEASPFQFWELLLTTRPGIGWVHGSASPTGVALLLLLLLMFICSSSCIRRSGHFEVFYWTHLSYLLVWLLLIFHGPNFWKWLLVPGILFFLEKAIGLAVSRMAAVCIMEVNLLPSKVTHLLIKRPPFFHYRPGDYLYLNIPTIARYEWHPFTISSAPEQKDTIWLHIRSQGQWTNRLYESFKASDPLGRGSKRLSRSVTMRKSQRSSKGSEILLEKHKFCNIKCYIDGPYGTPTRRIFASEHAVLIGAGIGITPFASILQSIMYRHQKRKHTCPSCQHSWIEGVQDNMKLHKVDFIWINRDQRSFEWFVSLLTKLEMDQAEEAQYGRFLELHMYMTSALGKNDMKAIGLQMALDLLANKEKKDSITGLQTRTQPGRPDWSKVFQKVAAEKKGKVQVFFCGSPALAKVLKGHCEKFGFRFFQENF

Chain of NADPH oxidase 4 (Homo sapiens) (Q9NPH5 whole entry, looked up): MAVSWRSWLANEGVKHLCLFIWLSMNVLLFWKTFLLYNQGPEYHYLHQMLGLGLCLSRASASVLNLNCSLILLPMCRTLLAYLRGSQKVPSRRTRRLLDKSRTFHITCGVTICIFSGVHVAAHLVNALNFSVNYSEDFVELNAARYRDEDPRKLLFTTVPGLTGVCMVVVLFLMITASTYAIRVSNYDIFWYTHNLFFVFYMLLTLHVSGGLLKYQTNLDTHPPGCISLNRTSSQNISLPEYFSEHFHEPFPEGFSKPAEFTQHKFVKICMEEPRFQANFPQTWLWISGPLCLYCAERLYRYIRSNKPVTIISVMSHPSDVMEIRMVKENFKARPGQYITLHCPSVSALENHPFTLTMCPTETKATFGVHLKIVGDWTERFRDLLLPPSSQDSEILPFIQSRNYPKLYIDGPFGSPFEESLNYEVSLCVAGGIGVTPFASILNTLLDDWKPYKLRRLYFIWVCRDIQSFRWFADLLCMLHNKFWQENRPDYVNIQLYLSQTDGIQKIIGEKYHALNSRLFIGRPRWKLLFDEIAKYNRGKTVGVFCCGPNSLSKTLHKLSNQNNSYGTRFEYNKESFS
Chain of NADPH oxidase 2 (Homo sapiens) (P04839 whole entry, looked up): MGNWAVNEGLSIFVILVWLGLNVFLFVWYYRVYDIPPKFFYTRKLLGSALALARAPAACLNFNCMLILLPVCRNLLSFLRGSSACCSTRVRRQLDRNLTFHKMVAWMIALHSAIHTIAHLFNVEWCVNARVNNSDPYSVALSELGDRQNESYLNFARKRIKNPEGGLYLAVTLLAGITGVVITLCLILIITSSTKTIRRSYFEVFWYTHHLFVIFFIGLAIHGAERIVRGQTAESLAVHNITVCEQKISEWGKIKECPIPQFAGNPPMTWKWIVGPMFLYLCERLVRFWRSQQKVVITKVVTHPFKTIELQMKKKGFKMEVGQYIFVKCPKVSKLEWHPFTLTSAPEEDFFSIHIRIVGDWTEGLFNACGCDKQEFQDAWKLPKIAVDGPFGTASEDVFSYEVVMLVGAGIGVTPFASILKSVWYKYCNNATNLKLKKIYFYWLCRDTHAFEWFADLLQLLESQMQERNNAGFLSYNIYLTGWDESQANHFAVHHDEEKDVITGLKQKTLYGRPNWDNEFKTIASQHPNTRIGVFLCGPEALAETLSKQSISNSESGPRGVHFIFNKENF
Chain of Torsin-1A (Homo sapiens) (O14656 whole entry, looked up): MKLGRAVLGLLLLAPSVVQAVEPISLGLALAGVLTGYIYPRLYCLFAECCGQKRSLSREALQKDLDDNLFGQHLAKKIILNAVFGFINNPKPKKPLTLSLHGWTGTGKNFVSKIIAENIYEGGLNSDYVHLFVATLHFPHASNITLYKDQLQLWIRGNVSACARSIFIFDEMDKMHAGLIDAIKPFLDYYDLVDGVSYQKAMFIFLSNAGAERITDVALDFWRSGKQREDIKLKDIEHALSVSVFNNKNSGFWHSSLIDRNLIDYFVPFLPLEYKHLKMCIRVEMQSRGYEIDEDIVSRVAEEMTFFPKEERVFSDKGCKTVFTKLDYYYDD
Chain of Streptavidin (Streptomyces avidinii) (P22629 whole entry, looked up): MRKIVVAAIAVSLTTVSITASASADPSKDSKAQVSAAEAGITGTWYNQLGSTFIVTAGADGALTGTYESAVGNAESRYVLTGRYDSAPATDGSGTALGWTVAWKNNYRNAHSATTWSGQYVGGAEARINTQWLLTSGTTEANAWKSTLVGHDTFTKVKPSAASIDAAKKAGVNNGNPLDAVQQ

Row | Compound | composite z-score [1] | z-score [2] | z-score [3] | z-score [4] | z-score [5] | composite z-score [6] | composite z-score [7] | composite z-score [8] | composite z-score [9] | composite z-score [10] | z-score [11] | composite z-score [12] | z-score [13] | z-score [14] | z-score [15] | z-score [16] | z-score [17] | z-score [18] | z-score [19] | z-score [20]
1 | CC(CCN1CCCCc2nc(C)c(C)cc21)=NO[C@H](C)c1cn([C@H](CO)Cc2ccccc2)nn1 | 0.101 | -1.11 (inactive) | 0.0152 (inactive) | 2.24 (inactive) | 0.743 (inactive) | 0.0378 | -0.256 | 2.04 | 0.164 | 1.32 | 0.285 (inactive) | -0.0162 | 2.87 (inactive) | 1.16 (inactive) | 0.758 (inactive) | 0.589 (inactive) | -0.286 | -0.939 (inactive) | 0.0532 (inactive) | 0.477
2 | CCOC(=O)[C@H](CC(C)C)NC(=O)CCC1CC(OC(=O)NCc2cccc3ccccc23)CC2(CCCC(COC(=O)NCCOC)O2)O1 (stereo not given in full) | 0.238 | -1.3 (inactive) | -0.656 (inactive) | -0.526 (inactive) | 0.389 (inactive) | 0.0772 | 0.119 | -0.114 | 0.753 | 1.03 | 1.24 (inactive) | -0.0559 | -0.137 (inactive) | 0.184 (inactive) | -0.283 (inactive) | -0.196 (inactive) | 0.142 | 1.05 (inactive) | 0.96 (inactive) | -0.464
3 | COC(=O)[C@H](C)NC(=O)CCC1CC(OC(=O)NCc2ccc3c(c2)OCO3)CC2(CCCC(COC(=O)NCC(c3ccccc3)c3ccccc3)O2)O1 (stereo not given in full) | 0.6 | -4.67 (inactive) | -0.405 (inactive) | -0.437 (inactive) | 1.96 (inactive) | 0.693 | -0.0719 | 0.0104 | 0.947 | 1.97 | 0.246 (inactive) | -0.0969 | 17.6 (active) | 4.8 (inactive) | 1.34 (inactive) | -0.685 (inactive) | 3.66 | -1.25 (inactive) | -1.5 (inactive) | -3.77
4 | CCN1C(=O)[C@H]2[C@H]3[C@H](O)[C@H](O)CC(=NOC[C@H]4O[C@H](c5ccccc5)C=C[C@@H]4Oc4ccc(OC)cc4)[C@@H]3CC[C@H]2C1=O | 0.353 | -0.509 (inactive) | 1.13 (inactive) | 0.843 (inactive) | 0.126 (inactive) | 0.29 | 0.0497 | 0.66 | 0.586 | 0.827 | 0.575 (inactive) | 0.171 | 10.7 (active) | 1.65 (inactive) | 0.622 (inactive) | 0.809 (inactive) | -0.763 | 0.863 (inactive) | 0.91 (inactive) | 0.456
5 | CC(C)(C)N1C(=O)[C@H]2[C@H]3[C@H](O)[C@H](O)CC(=NO[C@@H]4O[C@H](CO)[C@@H](O)[C@H](O)[C@H]4O)[C@H]3CC[C@H]2C1=O | 0.0479 | -2.05 (inactive) | 0.745 (inactive) | -0.656 (inactive) | -0.0093 (inactive) | -0.132 | 0.179 | 0.462 | 0.0791 | 0.345 | -1.73 (inactive) | -0.193 | 5.45 (inactive) | 1.46 (inactive) | 1.01 (inactive) | 1.24 (inactive) | -0.527 | 0.192 (inactive) | -0.912 (inactive) | -3.69
6 | CCOC(=O)NN=C1C[C@@H](O)[C@@H](O)[C@@H]2[C@@H]3C(=O)N(c4cccc(Oc5ccccc5)c4)C(=O)[C@@H]3CC[C@H]12 | 0.0643 | -1.16 (inactive) | -0.215 (inactive) | 0.523 (inactive) | 0.583 (inactive) | 0.948 | -0.129 | 0.933 | 0.0519 | 0.206 | 0.0433 (inactive) | -0.0958 | 1.6 (inactive) | -1.04 (inactive) | 0.0278 (inactive) | -1.58 (inactive) | 0.742 | -0.515 (inactive) | 0.209 (inactive) | -1.33
7 | CCC(=O)[C@@]1(O)C(=O)N2C(=C3C(=O)OCC[C@@H]31)N(Cc1ccccc1)C(C)=C(C(=O)OC)[C@H]2c1ccccc1 | -0.308 | 0.321 (inactive) | -1.51 (inactive) | 0.513 (inactive) | -0.205 (inactive) | 0.565 | 0.0633 | 0.578 | 0.224 | 0.438 | -0.426 (inactive) | -0.103 | 0.246 (inactive) | 0.633 (inactive) | -0.242 (inactive) | 0.465 (inactive) | -0.131 | 0.0553 (inactive) | -0.147 (inactive) | 0.245
8 | CCc1cc2c(nc1CC)CCN(CCC(C)=NO[C@H](C)c1cn([C@H](CO)Cc3ccccc3)nn1)C2 | 0.167 | -0.225 (inactive) | -0.374 (inactive) | 2.4 (inactive) | 0.406 (inactive) | 0.656 | 0.173 | 1.49 | 0.978 | 0.236 | -0.266 (inactive) | 0.832 | 4.7 (inactive) | 1.3 (inactive) | 1.84 (inactive) | 0.514 (inactive) | 0.917 | -0.221 (inactive) | -0.461 (inactive) | 2.32
